Screening data from PubChem.
aSyn 5UTR act: Activators via SNCA 5'UTR binding, MLPCN | alpha-synuclein 5'UTR reporter, activators screen | activity score, % (tested at 7.5 µM), hits read low | 300,000 compounds, 7.1% hits; in the data active means activity score below about -60%
Numbers without * were called inactive. These entries were drawn from the full list.

CCn1c2ccccc2c2cc(NC(=O)CN(C)CC(=O)Nc3ccc(N4CCOCC4)cc3)ccc21 was read as aSyn 5UTR act -143.3*.
Screening CCc1ccc2c(c1)C(c1ccc([N+](=O)[O-])cc1)=NNC(c1ccc(F)cc1)=N2 returned aSyn 5UTR act -79.0*.
`O=C(CC1CCCCC1)NCc1ccccc1Cl` gave aSyn 5UTR act -107.2*.
For C/C(CC(=O)Nc1ccc(F)cc1)=N\NC(=O)c1ccccn1 the results were aSyn 5UTR act -63.5*.
For Cc1ccc(/C=C/c2nnc(-c3ccccc3)o2)cc1 the results were aSyn 5UTR act -108.8*.
`COc1ccccc1C1=NOC(C)(c2sc(-c3ccc(Cl)cc3)nc2C)C1` (stereo not drawn) gave aSyn 5UTR act -69.8*.
Screening Fc1cccc(Nc2ncnc3c2cnn3-c2ccccc2)c1 returned aSyn 5UTR act -172.8*.
COc1ccc(NC(=S)N2CCc3ccccc32)cc1OC was read as aSyn 5UTR act -82.5*.
For COc1ccc(C=C(c2nc3ccccc3s2)c2nc3ccccc3s2)cc1O the results were aSyn 5UTR act -281.1*.
CC(=O)c1c(C)nc(-c2ccc(Cl)cc2)nc1N=CN(C)C was read as aSyn 5UTR act -128.1*.
For Nc1ccc2oc3ncccc3c(=O)c2c1 the results were aSyn 5UTR act -97.5*.
For COc1cc(/C=N/Nc2nc(Nc3ccccc3)nc(-n3nc(C)cc3C)n2)cc(OC)c1OC the results were aSyn 5UTR act -67.6*.
For O=C(Nc1ccccn1)c1cc(-c2cccnc2)nc2ccc(Br)cc12 the results were aSyn 5UTR act 62.1.
Screening Cc1ccc(S(=O)(=O)CCSc2n[nH]c(=O)n2-c2ccc3c(c2)OCCO3)cc1 returned aSyn 5UTR act -72.5*.
CC1CCN(C(=O)CSCc2ccc(Cl)cc2)CC1 was read as aSyn 5UTR act -95.5*.
Screening Cc1ccnc(NC(=O)c2sc3ccccc3c2Cl)c1 returned aSyn 5UTR act 78.2.
Screening Cc1ccc(N2C(=O)CC(Sc3nc(C)cc(C)n3)C2=O)cc1 (stereo not drawn) returned aSyn 5UTR act -62.7*.
CCC(=O)N1CCN(c2nc3ccc(Br)cc3s2)CC1 was read as aSyn 5UTR act -116.8*.
For CCCn1c(Sc2nnnn2-c2ccccc2)n[nH]c1=O the results were aSyn 5UTR act -98.1*.
Screening Cc1ccc2ccc(C3C(=O)c4ccccc4C3=O)nc2c1 returned aSyn 5UTR act -145.7*.
For Cc1ccc(NC(=O)c2ccc(OC(F)(F)F)cc2)cc1S(=O)(=O)N(C)C the results were aSyn 5UTR act -76.2*.
`Cc1ccc(NC(=O)CCC(=O)c2cccs2)c(Br)c1` gave aSyn 5UTR act -78.7*.
For CCCCCCN1C=CC(=C2C(=O)c3ccccc3C2=O)C=C1 the results were aSyn 5UTR act 107.4.
Screening CCCOc1ccc2nc(NC(=O)OC)[nH]c2c1 returned aSyn 5UTR act 83.9.
Screening COc1ccc(C(=O)NCCSC2CCCCC2)cc1 returned aSyn 5UTR act -159.4*.
For Cc1cc(N)ccc1N=Nc1c(C)n(C)n(-c2ccccc2)c1=O the results were aSyn 5UTR act -73.2*.
COc1ccc(/C=C2\SC(=O)N(CCC(=O)N(C)C3CCS(=O)(=O)C3)C2=O)cc1 (stereo not drawn) was read as aSyn 5UTR act -83.9*.
Screening O=C(COc1ccc(Cl)cc1Br)Nc1ccncc1 returned aSyn 5UTR act -146.5*.
`COc1ccc(C2Nc3ccccc3C(=O)N2c2ccc(C)cc2)cc1Cn1nnc2ccccc21` (stereo not drawn) gave aSyn 5UTR act -121.6*.
`CC1CCCC(NC(=O)c2ccc3c(c2)OCO3)C1C` (stereo not drawn) gave aSyn 5UTR act -65.2*.
`Nc1nc(-c2ccc(-c3ccccc3)cc2)cs1` gave aSyn 5UTR act -185.8*.
Screening O=C(Nc1nccs1)c1ccc(Cl)s1 returned aSyn 5UTR act -105.6*.
Screening O=C(CCCN1C(=O)/C(=C/c2ccccc2Cl)SC1=S)NNC(=O)c1ccc(Cl)cc1 returned aSyn 5UTR act 64.7.
Screening C[n+]1c2n(c3ccccc31)N=C(c1ccccc1)CS2 returned aSyn 5UTR act -67.9*.
For O=C(NC1CCCC1)c1cc2cc(Br)ccc2o1 the results were aSyn 5UTR act -138.8*.
Screening O=[N+]([O-])c1cc(N=Nc2ccc3ccccc3c2)ccc1O returned aSyn 5UTR act -104.5*.
Screening O=C(Nc1nnc(-c2ccccc2F)s1)c1cccnc1 returned aSyn 5UTR act -115.7*.
CN(C)C=Nc1ccc2nn(-c3ccccc3)nc2c1 was read as aSyn 5UTR act -211.4*.
For Cc1ccc(-c2nnc(N(C)C(=O)c3cccnc3)s2)cc1 the results were aSyn 5UTR act -76.0*.
Screening Cc1ccc(NC(=O)CCc2ccc(C)o2)c(Br)c1 returned aSyn 5UTR act -72.1*.
`Cc1sc(NC(=O)COc2ccccc2)c(C#N)c1C` gave aSyn 5UTR act -91.3*.
For c1ccc2c(c1)oc1c(Nc3ccc4c(c3)OCO4)ncnc12 the results were aSyn 5UTR act -107.5*.
`O=C(c1ccccc1)N1CCN2C(=O)c3ccccc3C12c1ccc(Cl)cc1` (stereo not drawn) gave aSyn 5UTR act -72.4*.
`Cc1ccc(Nc2ccc(C(=O)O)cc2N)cc1` gave aSyn 5UTR act -107.0*.
For Cc1cccc(NC(=O)c2ccc(NCC3CCCO3)c([N+](=O)[O-])c2)c1 (stereo not drawn) the results were aSyn 5UTR act -63.8*.
For S=C(Nc1ccc(Cl)cc1)c1nc2ccccc2[nH]1 the results were aSyn 5UTR act -78.7*.
`COc1ccc(-c2csc(N(C)C(=O)c3cccs3)n2)cc1` gave aSyn 5UTR act -125.7*.
COc1ccc(NC(=O)Nc2ccccc2F)cc1 was read as aSyn 5UTR act -134.0*.
Cc1ccc(-c2noc(CSc3ccccc3)n2)cc1 was read as aSyn 5UTR act -84.3*.
COc1cccc(/C=C/c2ccccn2)c1O was read as aSyn 5UTR act -97.9*.
`Cc1c(C)c2ccc(OCC(=O)c3ccccc3)cc2oc1=O` gave aSyn 5UTR act -80.4*.
Screening CCN=c1scc(-c2ccco2)n1/N=C/c1ccc(OC)c(O)c1 returned aSyn 5UTR act -228.4*.
For Cc1nnsc1S(=O)c1ccc(Cl)c(Cl)c1 (stereo not drawn) the results were aSyn 5UTR act -89.2*.
`COc1ccc(/C=C2\SC(=S)N(CCCC(=O)N3CCCCC3CCO)C2=O)cc1` (stereo not drawn) gave aSyn 5UTR act 67.9.
Screening N/C(=N\OCc1ccc([N+](=O)[O-])cc1)c1ccccn1 returned aSyn 5UTR act 112.1.
Screening COc1cccc(NC(=S)/C(=C(\[O-])c2ccc(OC(F)F)cc2)[n+]2ccccc2)c1 returned aSyn 5UTR act -66.5*.
Screening CC(=O)c1ccc(Nc2nc(C)cc(C)n2)cc1 returned aSyn 5UTR act -126.4*.
For COc1cccc(Nc2nc(-c3cccc(N4C(=O)c5ccccc5C4=O)c3)cs2)c1 the results were aSyn 5UTR act -62.0*.
Cc1c(C(=O)Nc2cccc(Cl)c2)c2ccccn2c1CCc1ccncc1 was read as aSyn 5UTR act -102.9*.
For Clc1nnc(NN=C2CCCC2)c2ccccc12 the results were aSyn 5UTR act -193.6*.
For O=C(Nc1ccc2c(c1)oc1ccccc12)c1cccnc1 the results were aSyn 5UTR act -190.2*.
Screening CC1CCN(c2ccc(-c3cccs3)nn2)CC1 returned aSyn 5UTR act 101.5.
O=C(NCCc1ccccc1)c1ccco1 was read as aSyn 5UTR act -85.1*.
CCN(CC)c1ccc(C(=O)OCC(=O)Nc2sccc2C#N)cc1 was read as aSyn 5UTR act -176.5*.
For COc1ccc(-c2nnc(SC)o2)c(OC)c1 the results were aSyn 5UTR act -85.2*.
`CC1=CC(=C2N=C(c3ccccc3)OC2=O)C=C(C)O1` gave aSyn 5UTR act -146.0*.
Screening CCn1c(SCC(=O)Nc2ccc(C(C)=O)cc2)nc2nc3c(cc2c1=O)COC(C)(C)C3 returned aSyn 5UTR act -83.1*.
Screening CCC(C)NC(=O)c1cn(-c2cccc(C)n2)cn1 (stereo not drawn) returned aSyn 5UTR act -110.5*.
